# Measured values from PubChem BioAssay AID1159580 (chemical genetic matrix, 2015).
# Several values for one entry are separate records, joined by “and”; a condition that tells them apart may be missing. Equal entries are not always repeated. About 2,000 (36%) of roughly 5,500 compounds were called active. Not shown: some 18% with an inconclusive outcome. Rule as the data show it: active = normalized growth mostly below about 0.91 (no sharp cut-off); inconclusive = no clear call, values can overlap the other calls; inactive = mostly above about 0.92. The list shows a part of the results. Some structures have more than one record in an assay (separate samples or runs), and their calls can disagree.
# Assay: chemical genetic growth profiling, strain panel (AID 1159580);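 also: tested at 20 µM; growth read once vehicle control cultures reached saturation at 30 °C; 1 = growth at the plate median or of vehicle wells; lower values mean less growth of the strain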
# Settings: S. cerevisiae deletion strains, growth OD
smiles,measurement,setting,value
O=c1c2ccccc2[se]n1-c1ccccc1,normalized growth,"locus YAL013W, strain DEP1, stronger effect = lower value",0.0627 (active) and 0.948 (inactive)
same,normalized growth,"locus YAL021C, strain ccr4, stronger effect = lower value",0.0697 (active)
same,normalized growth,"locus YAL026C, strain drs2, stronger effect = lower value",0.0626 (active)
same,normalized growth,"locus YAL030W, strain snc1, stronger effect = lower value",0.057 (active)
same,normalized growth,"locus YAL040C, strain CLN3, stronger effect = lower value",0.981 (inactive)
same,normalized growth,"locus YBL061C, strain skt5, stronger effect = lower value",0.0616 (active)
same,normalized growth,"locus YBR009C, strain hhf1, stronger effect = lower value",0.067 (active)
same,normalized growth,"locus YBR021W, strain FUR4, stronger effect = lower value",0.0951 (active)
same,normalized growth,"locus YBR023C, strain chs3, stronger effect = lower value",0.0842 (active)
same,normalized growth,"locus YBR171W, strain sec66, stronger effect = lower value",0.927 (inactive)
same,normalized growth,"locus YBR229C, strain ROT2, stronger effect = lower value",1.02 (inactive)
same,normalized growth,"locus YBR231C, strain swc5, stronger effect = lower value",0.129 (active)
same,normalized growth,"locus YBR279W, strain paf1, stronger effect = lower value",0.0647 (active)
same,normalized growth,"locus YCL011C, strain gbp2, stronger effect = lower value",0.057 (active)
same,normalized growth,"locus YCL016C, strain dcc1, stronger effect = lower value",0.102 (active)
same,normalized growth,"locus YCL029C, strain bik1, stronger effect = lower value",0.873 (active)
same,normalized growth,"locus YCL061C, strain MRC1 (second series), stronger effect = lower value",0.952 (inactive)
same,normalized growth,"locus YCL061C, strain MRC1, stronger effect = lower value",0.0738 (active)
same,normalized growth,"locus YCL069W, strain vba3, stronger effect = lower value",0.0606 (active)
same,normalized growth,"locus YCR088W, strain abp1, stronger effect = lower value",0.0595 (active)
same,normalized growth,"locus YDL005C, strain med2, stronger effect = lower value",0.071 (active)
same,normalized growth,"locus YDL035C, strain GPR1, stronger effect = lower value",0.0537 (active)
same,normalized growth,"locus YDL040C, strain nat1, stronger effect = lower value",0.909 (active)
same,normalized growth,"locus YDL074C, strain BRE1, stronger effect = lower value",0.0969 (active)
same,normalized growth,"locus YDL101C, strain DUN1, stronger effect = lower value",0.869 (active)
same,normalized growth,"locus YDL134C, strain PPH21, stronger effect = lower value",0.0461 (active)
same,normalized growth,"locus YDL185W, strain tfp1, stronger effect = lower value",0.999 (inactive)
same,normalized growth,"locus YDL192W, strain arf1, stronger effect = lower value",0.0608 (active)
same,normalized growth,"locus YDR001C, strain nth1, stronger effect = lower value",0.0663 (active)
same,normalized growth,"locus YDR069C, strain doa4, stronger effect = lower value",0.0621 (active)
same,normalized growth,"locus YDR101C, strain arx1, stronger effect = lower value",0.437 (active)
same,normalized growth,"locus YDR137W, strain rgp1, stronger effect = lower value",0.754 (active)
same,normalized growth,"locus YDR150W, strain NUM1, stronger effect = lower value",0.0598 (active) and 0.956 (inactive)
same,normalized growth,"locus YDR159W, strain sac3, stronger effect = lower value",0.854 (active)
same,normalized growth,"locus YDR162C, strain NBP2, stronger effect = lower value",0.054 (active)
same,normalized growth,"locus YDR195W, strain ref2",1.46 [resistant] (active)
same,normalized growth,"locus YDR297W, strain sur2, stronger effect = lower value",0.06 (active)
same,normalized growth,"locus YDR318W, strain mcm21, stronger effect = lower value",0.0683 (active)
same,normalized growth,"locus YDR334W, strain swr1, stronger effect = lower value",0.0625 (active)
same,normalized growth,"locus YDR335W, strain msn5, stronger effect = lower value",0.574 (active)
same,normalized growth,"locus YDR363W, strain ESC2, stronger effect = lower value",0.988 (inactive)
same,normalized growth,"locus YDR388W, stronger effect = lower value",0.0602 (active)
same,normalized growth,"locus YDR392W, strain spt3, stronger effect = lower value",0.0762 (active)
same,normalized growth,"locus YDR502C, strain sam2, stronger effect = lower value",0.0635 (active)
same,normalized growth,"locus YEL003W, strain gim4, stronger effect = lower value",0.106 (active)
same,normalized growth,"locus YEL037C, strain rad23, stronger effect = lower value",0.0632 (active)
same,normalized growth,"locus YEL061C, strain CIN8 (second series), stronger effect = lower value",0.0621 (active)
same,normalized growth,"locus YEL061C, strain CIN8, stronger effect = lower value",0.0485 (active)
same,normalized growth,"locus YER002W, strain NOP16, stronger effect = lower value",0.999 (inactive)
same,normalized growth,"locus YER015W, strain faa2, stronger effect = lower value",0.0679 (active)
same,normalized growth,"locus YER016W, strain bim1, stronger effect = lower value",0.147 (active)
same,normalized growth,"locus YER110C, stronger effect = lower value",0.0784 (active)
same,normalized growth,"locus YER111C, strain swi4, stronger effect = lower value",0.937 (inactive)
same,normalized growth,"locus YER155C, strain BEM2 (second series), stronger effect = lower value",0.0943 (active)
same,normalized growth,"locus YER155C, strain BEM2, stronger effect = lower value",0.0677 (active)
same,normalized growth,"locus YER167W, strain BCK2, stronger effect = lower value",0.0545 (active)
same,normalized growth,"locus YFR010W, strain ubp6, stronger effect = lower value",0.07 (active)
same,normalized growth,"locus YGL078C, strain dbp3, stronger effect = lower value",0.0555 (active)
same,normalized growth,"locus YGL086W, strain mad1, stronger effect = lower value",0.062 (active)
same,normalized growth,"locus YGL167C, strain pmr1, stronger effect = lower value",0.0891 (active)
same,normalized growth,"locus YGL173C, strain kem1, stronger effect = lower value",0.0711 (active)
same,normalized growth,"locus YGL227W, strain vid30, stronger effect = lower value",0.0629 (active)
same,normalized growth,"locus YGL240W, strain doc1, stronger effect = lower value",0.0921 (active)
same,normalized growth,"locus YGL248W, strain PDE1, stronger effect = lower value",0.0477 (active)
same,normalized growth,"locus YGL253W, strain hxk2, stronger effect = lower value",0.0553 (active)
same,normalized growth,"locus YGR078C, strain PAC10, stronger effect = lower value",0.0595 (active) and 0.975 (inactive)
same,normalized growth,"locus YGR135W, strain pre9, stronger effect = lower value",0.0669 (active)
same,normalized growth,"locus YGR229C, strain SMI1, stronger effect = lower value",0.0625 (active) and 0.862 (inactive)
same,normalized growth,"locus YGR252W, strain gcn5, stronger effect = lower value",0.162 (active)
same,normalized growth,"locus YHR013C, strain ard1, stronger effect = lower value",0.11 (active)
same,normalized growth,"locus YHR027C, strain rpn1, stronger effect = lower value",0.0642 (active)
same,normalized growth,"locus YHR030C, strain SLT2, stronger effect = lower value",0.0507 (active) and 0.0959 (active)
same,normalized growth,"locus YHR079C, strain IRE1 (second series), stronger effect = lower value",0.65 (active)
same,normalized growth,"locus YHR079C, strain IRE1, stronger effect = lower value",0.12 (active)
same,normalized growth,"locus YHR094C, strain hxt1, stronger effect = lower value",0.0617 (active)
same,normalized growth,"locus YHR129C, strain ARP1, stronger effect = lower value",0.0594 (active)
same,normalized growth,"locus YHR142W, strain chs7, stronger effect = lower value",0.0813 (active)
same,normalized growth,"locus YHR200W, strain rpn10, stronger effect = lower value",0.0601 (active)
same,normalized growth,"locus YIL066C, strain RNR3, stronger effect = lower value",0.0543 (active)
same,normalized growth,"locus YIL073C, strain SPO22, stronger effect = lower value",0.114 (active)
same,normalized growth,"locus YIL125W, strain kgd1, stronger effect = lower value",0.0566 (active)
same,normalized growth,"locus YIR030C, strain dcg1, stronger effect = lower value",0.0629 (active)
same,normalized growth,"locus YJL092W, strain hpr5, stronger effect = lower value",0.0617 (active)
same,normalized growth,"locus YJL095W, strain BCK1 (second series), stronger effect = lower value",0.0731 (active)
same,normalized growth,"locus YJL095W, strain BCK1, stronger effect = lower value",0.12 (active) and 0.111 (active)
same,normalized growth,"locus YJL115W, strain asf1, stronger effect = lower value",0.0858 (active)
same,normalized growth,"locus YJL129C, strain trk1, stronger effect = lower value",0.769 (active)
same,normalized growth,"locus YJL134W, strain LCB3, stronger effect = lower value",0.0503 (active)
same,normalized growth,"locus YJL154C, strain vps35, stronger effect = lower value",0.0602 (active)
same,normalized growth,"locus YJL164C, strain tpk1, stronger effect = lower value",0.0617 (active)
same,normalized growth,"locus YJL166W, strain qcr8, stronger effect = lower value",0.0635 (active)
same,normalized growth,"locus YJL168C, strain set2, stronger effect = lower value",0.0616 (active)
same,normalized growth,"locus YJL187C, strain SWE1 (second series), stronger effect = lower value",0.907 (inactive)
same,normalized growth,"locus YJR043C, strain POL32, stronger effect = lower value",0.0678 (active)
same,normalized growth,"locus YJR066W, strain TOR1, stronger effect = lower value",0.883 (inactive)
